The values that follow come from PubChem BioAssay AID1851 (National Center for Advancing Translational Sciences (NCATS), 2009).

Each structure is given as a SMILES string. Values joined by “and” are separate entries in the source; they are usually repeats but may differ in a detail not shown here. Equal values may be shown once. The campaign covered roughly 16,000 compounds. About 5,700 (36%) were called active. Roughly 24% stayed inconclusive and do not appear here. This is one part of the list. Unmarked numbers belong to inactive results. The call rests on the fitted dose curve; in most records, active means well fitted curve in the direction sought with a large enough effect; inconclusive means small, poorly fitted or top-dose-only effect, or effect the other way; inactive means no such curve, though single readings can be large or run the other way.
On the % scale 0 is the no-effect control and ±100 the full control effect.

Cytochrome P450 1A2 (Homo sapiens), sequence (P05177 whole entry, looked up): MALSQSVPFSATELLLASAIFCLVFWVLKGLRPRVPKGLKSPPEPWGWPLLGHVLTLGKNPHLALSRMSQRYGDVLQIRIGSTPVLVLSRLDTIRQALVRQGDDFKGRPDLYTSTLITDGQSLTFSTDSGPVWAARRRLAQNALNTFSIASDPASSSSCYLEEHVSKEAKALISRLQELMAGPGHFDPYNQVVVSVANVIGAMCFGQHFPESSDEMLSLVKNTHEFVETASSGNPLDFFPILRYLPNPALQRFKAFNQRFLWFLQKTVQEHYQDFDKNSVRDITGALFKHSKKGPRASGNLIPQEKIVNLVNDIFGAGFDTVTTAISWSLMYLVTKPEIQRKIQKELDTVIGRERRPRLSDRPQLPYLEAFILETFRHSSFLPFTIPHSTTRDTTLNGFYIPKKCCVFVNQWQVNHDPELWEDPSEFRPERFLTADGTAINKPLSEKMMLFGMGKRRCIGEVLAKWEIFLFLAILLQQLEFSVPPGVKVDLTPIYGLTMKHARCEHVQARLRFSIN

The experiment addresses Cytochrome P450 1A2 (Homo sapiens) (UniProt P05177). Description: Cytochrome panel assay with activity outcomes. Particulars: recombinant CYP, pro-luciferin dealkylation, luminescence, p450-cyp1a2; series mostly up to 57.1 µM; activity, negative = inhibition: at the top concentration.
For orientation: AC50 means the concentration at which the activity in the assay is half-maximal. Turning to `CC1(c2ccccc2)NC(=O)N(CC(=O)NCCC2=CCCCC2)C1=O` (centres undefined), the concentration at half-maximal activity (AC50) is 11.2 µM (active).
Consider `C[N+]1(CCC[N+]2(C)C[C@H]3[C@H](C2)[C@H]2C=C[C@@H]3CC2)CCOCC1` (some centres undefined), for which the “activity, negative = inhibition” value was -11% [at 11.4 µM].
For the compound `NC(Cc1ccccc1)=NCC(=O)O`, the “activity, negative = inhibition” value was -5.52% [at 11.4 µM].
As to `COc1cccc(-c2nc(N(C)C)c3ccccc3n2)c1`, the AC50 was 0.251 µM (active).
As to `N#Cc1cc(-c2ccccc2)cnc1Sc1ccc(Cl)cc1`, the AC50 was 1.78 µM (active).
With `O=C(CCC(=O)c1cccs1)OCC(=O)N1CCN(C(=O)c2ccco2)CC1`, the “activity, negative = inhibition” value was -25.3%.
With `CCC1CCc2c(c3ccccc3[nH]c2=O)O1` (centres undefined), the AC50 is 0.562 µM (active).
Take `Cc1ccc(S(=O)(=O)N(C)c2cc(S(=O)(=O)N3CCC(C)CC3)c(C)cc2C)cc1`: the “activity, negative = inhibition” value is 9.58%.
Take `O=C(CSc1nnc2c(n1)[nH]c1ccc(F)cc12)OCc1ccccc1`: the AC50 is 0.501 µM (active).
As to `CCN1C(=O)[C@H]2[C@H]3[C@H](O)[C@H](O)C/C(=N/OC[C@@H](C)[C@H](OCc4ccccc4)C(C)C)[C@@H]3CC[C@@H]2C1=O`, the “activity, negative = inhibition” value is -11.8% [at 11.4 µM].
`Cc1ccc(-c2csc(N3CCC(NS(=O)(=O)c4ccc5c(c4)OCCO5)CC3)n2)cc1`: the AC50 was 5.01 µM (active).
On the same count and under the same terms, under `Oc1[nH]c2ccccc2c1/C=N/c1nccs1` stands 0.251 µM (active); under `CN1CCN(c2ncnc3ccc(-c4ccc5c(c4)OCO5)cc23)CC1`, 2.51 µM (active).
On to `CCOc1nc(N=C(N)N)nc2c(C)cccc12`, for which the AC50 was 0.178 µM (active).
`CO[C@H]1COC(=O)C/C=C\[C@@H](C)COC(=O)[C@@H](C)NC(=O)C/C=C\[C@@H]1C`: the activity, negative = inhibition was -10.1% [at 11.4 µM].
On the same count and under the same terms, under `CC1(C)[C@@H]2CC[C@]1(C)[C@@H](OC(=O)CSC#N)C2` stands -18.3% [at 2.29 µM].
With `COc1ccc(N(CC(=O)NN=C2CCCC2)S(=O)(=O)c2ccccc2)cc1`, the “activity, negative = inhibition” value is -13.5%.
For the compound `Cn1c(-c2sccc2OCc2ccccc2)n[nH]c1=S`, the AC50 was 0.355 µM (active).
As to `COc1ccccc1CC(=O)O/N=C(\N)Cc1cccc2ccccc12`, the AC50 is 11.2 µM (active).
`CCOc1cc(NC(=S)NCC2CCCO2)c(OCC)cc1NC(=O)c1ccccc1C` (centres undefined): the “activity, negative = inhibition” value was -29.8%.
With `CC(C)=CCC/C(C)=C/CC/C(C)=C/CSc1ccccc1C(=O)O`, the AC50 is 12.6 µM (active).
Regarding `O=C(NC(=S)N(CCCCO)C1CCCCC1)c1sc2ccccc2c1Cl`, the AC50 was 1.26 µM (active).
`COC(=O)c1ccc(NC(=O)c2ccccc2NS(=O)(=O)c2ccccc2)cc1`: the “activity, negative = inhibition” value was -26.7%.
Regarding `Cc1noc(C)c1C(=O)N1CCC2(CCN(Cc3ccccc3)CC2)CC1`, the “activity, negative = inhibition” value was -5.81%.
Turning to `O=C(CN(c1ccccc1)S(=O)(=O)c1ccccc1[N+](=O)[O-])NN=C1CCCCCCC1`, the “activity, negative = inhibition” value was -0.283%.
On the same count and under the same terms, under `Oc1ccc(Cl)cc1C=Nc1cnc2ccccc2c1` stands -13.2% [at 2.29 µM].
Same read-out and setting: under `O=C1Nc2ccccc2C1=Nc1ccc(S(=O)(=O)Nc2nccs2)cc1` stands -18.2% [at 11.4 µM].
On to `COc1ccc(S(=O)(=O)NCCC(=O)NC(C)c2ccccc2)cc1` (centres undefined), for which the “activity, negative = inhibition” value is -12.5%.
In the case of `C[C@@H]1C[C@H](C)CN(S(=O)(=O)c2cc(Cl)c(Oc3ccc([N+](=O)[O-])cc3Cl)c(Cl)c2)C1`, the activity, negative = inhibition is -15.8% [at 11.4 µM].
With `CCCCNC(=O)NC1C(NC(=O)NCCCC)N(C)C(=O)N1C` (centres undefined), the “activity, negative = inhibition” value is 5.97%.
Turning to `Cc1cccn2c(/C=N/OCc3cccc(F)c3)c(-c3ccc(Cl)cc3)nc12`, the AC50 was 2 µM (active).
Turning to `O=C(Nc1ccccc1)[C@@]12C[C@@H]1/C(=N/O)c1ccccc1O2`, the AC50 was 2.51 µM (active).
Turning to `Cc1nc2cnc(N(C)C)nc2n(CCC#N)c1=O`, the AC50 is 10 µM (active).
For `COC(=O)C(Cc1c[nH]c2ccccc12)NC(=O)C(C)C` (centres undefined), the “activity, negative = inhibition” value is -15.1%.
The same measure, in the same setting: under `c1csc(CNCCCN2CCOCC2)c1` stands -8.37%.
As to `COCC(=O)N1CCC[C@@]2(CCN(C(=O)Nc3cccc(F)c3)C2)C1`, the “activity, negative = inhibition” value is 0.683%.
Turning to `COc1cccc(CNc2ccc(F)c(Cl)c2)c1O`, the “activity, negative = inhibition” value is -22.8%.
For `CN(C)c1ccc(-c2ccc3ncnc(N4CCNCC4)c3c2)cc1`, the AC50 was 2.51 µM (active).
`CC1CCN(C(=O)C2CCN(S(=O)(=O)c3cccc4nonc34)CC2)CC1`: the “activity, negative = inhibition” value was -0.137%.
As to `O=C(NC(=S)Nc1ccc(Oc2ccc(Cl)cc2)cc1)c1ccccc1`, the “activity, negative = inhibition” value is -26.7%.
On to `COCC(=O)N1CCC2(CC1)CCN(c1ccccn1)CC2`, for which the “activity, negative = inhibition” value was -5.05%.
As to `CCCCNC(=O)C1CC(=O)N(c2ccc(OC)cc2)C1c1ccc(OC)cc1` (centres undefined), the “activity, negative = inhibition” value was 1.32%.
Turning to `CCN1CCCC1CNC(=O)C(=O)Nc1ccc(OC)cc1` (centres undefined), the “activity, negative = inhibition” value was -24.6%.
As for `O=S(=O)(c1ccccc1)N1CCC2(CCCN(c3cccc(-c4ccccc4)c3)C2)CC1`, the “activity, negative = inhibition” value was 1.5%.
`NS(=O)(=O)c1cc2c(cc1Cl)N[C@@H](CC1CCCC1)NS2(=O)=O`: the activity, negative = inhibition was -7.47% [at 25.6 µM].
Consider `CC(=O)Nc1nnc(SCc2ccc(F)cc2)s1`, for which the AC50 was 10 µM (active).
In the case of `O=C1[C@H]2[C@H]3[C@H](O)[C@H](O)C/C(=N/OCc4ccccc4)[C@H]3CC[C@@H]2C(=O)N1C[C@@H]1CCCO1`, the activity, negative = inhibition was -4.81% [at 11.4 µM].
Turning to `Cc1ccc(-n2cnc(=O)c3cccnc32)cc1`, the “activity, negative = inhibition” value is -11.7%.
With `COc1ccc(CCn2c3c(c(=O)[nH]c2=O)C(NC(=O)c2cccs2)(C(F)(F)F)C(=O)N3)cc1OC` (centres undefined), the “activity, negative = inhibition” value was -9.34%.
Regarding `O=C(NCC1CCCO1)C1CCC(=O)N1CCc1ccccc1` (centres undefined), the “activity, negative = inhibition” value was -5.31%.
Take `CC(C)NC1(C(N)=O)CCN(Cc2ccccc2)CC1`: the activity, negative = inhibition was 7.61% [at 2.29 µM].
As for `COc1ccc(O)c(/C=N/NC(=O)c2ccc(OCc3cccc(Br)c3)cc2)c1`, the half-maximal activity concentration (AC50) is 11.2 µM (active).
Consider `Fc1ccc(Nc2ccnc(-c3ccc4c(c3)OCO4)n2)cc1`, for which the AC50 was 0.631 µM (active).
On to `Cc1ccc(OC(=O)c2cccc(C(=O)Oc3ccc(C)cn3)n2)nc1`, for which the “activity, negative = inhibition” value was -13.6%.
In the case of `CN(C)c1ncc2nc(-c3ccc(F)cc3)c(=O)n(Cc3cccs3)c2n1`, the concentration at half-maximal activity (AC50) is 1 µM (active).
Consider `O=S(=O)(/N=C(\Sc1ccccc1)c1ccccc1)c1ccc(Cl)cc1`, for which the AC50 is 8.91 µM (active).
As to `COC(=O)C1CC1C(NC(=O)[C@H]1CCCCN1)c1ccccc1` (some centres undefined), the AC50 entry was “inactive”.
`N#CN(CC(N)=O)c1nc(N2CCCCC2)nc(N2CCCCC2)n1`: the AC50 is 2 µM (active).
Regarding `NCCc1nc(-c2nc(C(=O)O)cs2)cs1`, the activity, negative = inhibition is -15.8% [at 11.4 µM].
With `Cc1cc2sc(C)[n+](CCCOS(=O)(=O)O)c2cc1C`, the activity, negative = inhibition is -10.3% [at 11.4 µM].
For `Cc1cc(=O)[nH]c(SCC(=O)Nc2nc3c(s2)CCCC3)n1`, the AC50 was 12.6 µM (active).
As for `c1nc(NC2CC2)c2cc(-c3ccoc3)ccc2n1`, the AC50 is 0.794 µM (active).
In the case of `COC(=O)CSc1nnc(-c2ccccc2OC)n1-c1ccc(C)cc1`, the “activity, negative = inhibition” value is -9.92%.
On the same count and under the same terms, under `CN1CCN(CCCBr)CC1` stands -20.9% [at 11.4 µM].
Consider `CSc1ccc(C#N)cc1NC(=O)c1cccc(Cl)c1`, for which the AC50 is 6.31 µM (active).
`COc1ccc2[nH]c3c(c2c1)CN(C)CC3`: the AC50 was 12.6 µM (active).
On to `O=C(CC(c1ccccc1)c1ccccc1)NCC1CCCO1` (centres undefined), for which the “activity, negative = inhibition” value is 0.353%.
As to `COc1ccc(C(=O)/C=C2/c3ccccc3CC(C)(C)N2C)cc1`, the AC50 was 15.8 µM (active).
Turning to `COc1ccc(S(=O)(=O)N2CCc3ccccc3C2)cc1OC`, the “activity, negative = inhibition” value is -29.1%.
`COC(=O)[C@H]1C[C@@H]1[C@H](NC(=O)OCc1ccccc1)c1ccccc1`: the AC50 was 0.126 µM (active).
On to `COc1cc2c(cc1OC)CN(C(=S)Nc1ccccc1)CC2`, for which the AC50 was 12.6 µM (active).
As for `CC(=O)COc1ccc2c(C)c(C)c(=O)oc2c1`, the AC50 was 1 µM (active).
Take `Nc1ncnc2c1ncn2CCCCC(=O)O`: the activity, negative = inhibition is -3.15% [at 11.4 µM].
Still for that read-out and setting: under `NC(=O)C1CCN(C(=O)CN2C(=O)c3ccccc3S2(=O)=O)CC1` stands 1.85%.
Consider `O=C(OCc1nc2ccccc2[nH]1)C12CC3CC(CC(C3)C1)C2`, for which the AC50 was 22.4 µM (active).
With `Cc1nc2c(O)cccc2c(=O)[nH]1`, the AC50 was 15.8 µM (active).
For `CCN(CC)CCC[C@H](C)Nc1c2ccc(Cl)cc2nc2ccc(OC)cc12`, the AC50 was 2 µM (active) and 1 µM (active).
For the compound `C/C(=C\C(=O)c1ccc(Br)cc1)NCc1ccc2c(c1)OCO2`, the AC50 is 1.41 µM (active).
For the compound `O=C(NC1CCCC1)C1CC(c2ccc(F)cc2)=NO1` (centres undefined), the AC50 was 15.8 µM (active).
Turning to `CO[C@@H]1COC(=O)[C@H]2CCCN2C(=O)[C@@H](C)COC(=O)CCC[C@H]1C`, the activity, negative = inhibition was 6.36% [at 11.4 µM].
With `c1ccc(-c2ccc(N3CC4(CCNCC4)C3)cc2)cc1`, the AC50 was 15.8 µM (active).
On the same count and under the same terms, under `CC(C)c1cccc2c([Si](C)(C)C)c3c(nc12)-c1cccc(=O)n1C3` stands 15.8 µM (active); under `CNC(=S)N1CCN(c2ccccc2OC)CC1`, 7.08 µM (active); under `CC(C)C(=O)c1c(C(C)C)nn2ccccc12`, 0.631 µM (active).
With `NC(N)=NC(=O)c1nc(Cl)c(N2CCCCCC2)nc1N`, the AC50 was 1 µM (active).
For the compound `CCOc1ccc(NC2=NCC(=O)N2Cc2cccs2)cc1`, the AC50 was 22.4 µM (active).
As to `Clc1cccc(C=NC=Nc2cccc(Cl)c2)c1`, the AC50 was 0.631 µM (active).
Turning to `CC(C)CO[C@H](c1ccc2c(c1)OCO2)[C@H](C)Br`, the AC50 was 0.631 µM (active).
Consider `COc1ccc(Cc2nnc(NC(=O)Cn3cnc4c3c(=O)n(C)c(=O)n4C)s2)cc1OC`, for which the “activity, negative = inhibition” value was 2.87%.
Regarding `Cc1c2c(nc3c(C(=O)NC4CCCC4)cnn13)CCCC2`, the half-maximal activity concentration (AC50) was 2.82 µM (active).
Still for that read-out and setting: under `CC(C)(C)C(=O)N1CCc2cc(-c3csc(N)n3)ccc21` stands 7.08 µM (active).
Turning to `CS(=O)(=O)N1CCC2(CCCN(C(=O)Nc3cccc(C#N)c3)C2)CC1`, the “activity, negative = inhibition” value was 4.7%.
`Cc1cc(C)nc(NS(=O)(=O)c2ccc(N)cc2)n1`: the activity, negative = inhibition was -4.94% [at 25.6 µM].
Turning to `CC(=O)Nc1ccc(NC(=O)c2ccccc2CC[N+](=O)[O-])cc1`, the “activity, negative = inhibition” value was -12.1%.
